The results in this text go back to PubChem BioAssay (NCI).

Several values for one entry are separate records, joined by “and”; a condition that tells them apart may be missing. Equal entries are not always repeated. This is part of a sample that, as a whole, favours compounds with a hit. Of some 79,000 tested, about 15% had one in any assay. A number with no mark means an inactive call. Activity calls are given as the source filed them. Rule as the data show it: active = growth inhibition above about 70%; inactive = the rest.

Assay [1] in a line: NCI Yeast Anticancer Drug Screen. Data for the rad50 strain (AID 155).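 Also: 0% = growth of vehicle-only cultures of the same strain.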 Particulars: S. cerevisiae rad50 strain growth inhibition, active compounds read high; at 50.0 µM unless noted. A digest of the protocol:
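Cells are treated with compound, grown, and their growth is then scored against vehicle-only cultures of the same repair-deficient yeast strain.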

A short description of assay [2]: NCI Yeast Anticancer Drug Screen. Data for the mec2-1 strain (AID 157). Conditions: S. cerevisiae mec2-1 strain, active compounds read high; at 50.0 µM unless noted. In outline:
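Each compound was tested on mec2-1 yeast, a strain altered in DNA damage repair or cell cycle control. Growth inhibition is reported relative to vehicle.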

Assay [3] in a line: NCI Yeast Anticancer Drug Screen. Data for the sgs1 mgt1 strain (AID 161).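 Also: 0% = growth of cultures given vehicle only.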 Particulars: S. cerevisiae sgs1 mgt1 strain, active compounds read high; at 50.0 µM unless noted. In outline: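 Read-out: growth inhibition vs vehicle controls. Cells: mutant yeast strain deficient in DNA damage repair.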
A short description of assay [4]: NCI Yeast Anticancer Drug Screen. Data for the cln2 rad14 strain (AID 165).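 Also: 0% = growth equal to vehicle treated cultures.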 Particulars: S. cerevisiae cln2 rad14 strain, active compounds read high; at 50.0 µM unless noted. A digest of the protocol: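 Test compounds were added to cln2 rad14 yeast cultures; inhibition of growth was then determined by comparison with vehicle treatment.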
Assay [5] is described as follows: NCI Yeast Anticancer Drug Screen. Data for the bub3 strain (AID 167). Particulars: S. cerevisiae bub3 mutant strain, active compounds read high; at 50.0 µM unless noted. A digest of the protocol:
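Part of a panel of yeast mutants defective in DNA damage repair or cell cycle regulation. Each strain is grown with compound, and inhibition is calculated relative to solvent-treated cultures.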

Assay [6] is described as follows: NCI Yeast Anticancer Drug Screen. Data for the mlh1 rad18 strain (AID 175). Conditions: S. cerevisiae mlh1 rad18 strain growth inhibition, active compounds read high; at 50.0 µM unless noted. A digest of the protocol: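 Inhibition values reflect reduced growth of mutant yeast versus vehicle-treated controls following compound exposure; the mutations affect DNA damage repair.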

For `O=[N+]([O-])c1cccc(/C=C/c2ccnc3ccccc23)c1`, the growth inhibition was 10.2% in assay [1]; -13.1% in assay [2]; 2.95% in assay [3]; 5.65% in assay [4]; 19.4% in assay [5]; 4.15% in assay [6].

`Cn1cnc([N+](=O)[O-])c1Sc1ncn[nH]1`: the growth inhibition in assay [1] was -3.45% and 6%; in assay [2], 3.3% and -1.85%; in assay [3], 8.45% and 2.6%; in assay [4], 0.35% and 24.6%; in assay [5], 4% and 21.8%; in assay [6] it was -54.3% and 0.9%.

As to `c1ccc(-c2cn(-c3ccccc3)nn2)cc1`, the growth inhibition in assay [1] is -1%; in assay [2], -4.5%; in assay [3] it was -13.7%; in assay [4] it was -22.9%; in assay [5], -28.8%; in assay [6], 0.6%.

As for `CCCCN1C(=O)NC(Cc2ccccc2)C1=O` (stereo not given), the growth inhibition is -13.2% in assay [1]; -1.35% in assay [2]; -13.2% in assay [3]; 4.95% in assay [4]; -1.9% in assay [5]; -12.5% in assay [6].

Take `CC1(C)CCC2=C(O1)C(=O)c1ccccc1C2=O`: the growth inhibition is 13.8% in assay [1]; -3.45% in assay [2]; 29.6% in assay [3]; 3.35% in assay [4]; 35.8% in assay [5]; 18% in assay [6].

Regarding `CCOC(=O)C(SC(S(=O)(=O)c1ccccc1)S(=O)(=O)c1ccccc1)C(=O)OCC`, the growth inhibition is 33.3% in assay [1]; -1.75% in assay [2]; 21.2% in assay [3]; 21.6% in assay [4]; -2.05% in assay [5]; 25.6% in assay [6].

For the compound `C=CC(=O)OCCOCCCC`, the growth inhibition is 8.75% in assay [1]; 5.4% in assay [2]; -4.7% in assay [3]; -21.9% in assay [4]; -15.1% in assay [5]; 4.85% in assay [6].

For the compound `CCCCc1cc(C(=O)OC/C(C)=N/NC(N)=O)c2ccccc2n1`, the growth inhibition in assay [1] is -6.7%; in assay [2] it was 25.8%; in assay [3], 18.9%; in assay [4] it was -27.6%; in assay [5], 35.8%; in assay [6], 9.45%.

For the compound `CCC(=N\NC(=S)NCCN(C)C)/C(C)=N/NC(=S)NCCN(C)C`, the growth inhibition in assay [1] is 57%; in assay [2], 13.2%; in assay [3], 52.2%; in assay [4], 4.95%; in assay [5] it was 16.5%; in assay [6] it was 54.9%.

As for `COc1ccc(/C(C)=N/NC(=O)c2ccncc2)cc1OC`, the growth inhibition in assay [1] is -9.6%; in assay [2] it was -9.9%; in assay [3], -18.6%; in assay [4], -12.7%; in assay [5] it was -40%; in assay [6], -4.2%.

For `Cc1ccccc1C(=O)NCC(=O)O`, the growth inhibition in assay [1] was 10.8%; in assay [2], -28.1%; in assay [3] it was 8.2%; in assay [4] it was 3.65%; in assay [5], -4.1%; in assay [6] it was 12.3%.

Take `C=CC(C)(C)c1c(OC)cc(-c2ccccc2)oc1=O`: the growth inhibition in assay [1] is -7.65%; in assay [2], -34.4%; in assay [3], 29.6%; in assay [4], -23%; in assay [5], 20.6%; in assay [6] it was -9.9%.

As to `COc1ccc(/C=N/NC(=O)c2sc(=S)n(-c3ccccc3)c2N)cc1`, the growth inhibition in assay [1] is 2.9%; in assay [2], -0.45%; in assay [3] it was -40.1%; in assay [4], -16.9%; in assay [5], -17.1%; in assay [6], -7.5%.

For `Cc1cccc(C)c1NS(=O)(=O)c1ccc(Cl)cc1`, the growth inhibition was 91.8% (active) in assay [1]; 84.4% (active) in assay [2]; 68.7% in assay [3]; 91.7% (active) in assay [4]; 94% (active) in assay [5]; 90.4% (active) in assay [6].

`Cc1ccc(N(C)S(=O)(=O)c2ccccc2)cc1`: the growth inhibition in assay [1] is 11.4%; in assay [2] it was -31.3%; in assay [3], 15.4%; in assay [4] it was 4.25%; in assay [5], 22.6%; in assay [6], 4.55%.

As for `CSc1ccc2nncc(SC)c2c1`, the growth inhibition was 64.2% in assay [1]; 7.05% in assay [2]; 12.9% in assay [3]; 40.1% in assay [4]; 18% in assay [5]; 40.9% in assay [6].

Consider `C/C(=C\CNc1ncnc2c1ncn2CCC#N)CO`, for which the growth inhibition was -17% in assay [1]; 13.2% in assay [2]; -33.2% in assay [3]; 1.5% in assay [4]; 14.8% in assay [5]; -15.9% in assay [6].

`CSc1nc(C)cc(=O)[nH]1`: the growth inhibition in assay [1] is -12.1%; in assay [2], -2.95%; in assay [3], -17.9%; in assay [4], 20%; in assay [5], 5.5%; in assay [6], -13.3%.

As for `Nc1cc(Nc2ccccc2)nc(=O)[nH]1`, the growth inhibition in assay [1] is -3.1%; in assay [2], -0.55%; in assay [3] it was -4.85%; in assay [4], -75.2%; in assay [5], -7.1%; in assay [6] it was 5.2%.

With `COc1cccc(C(=O)c2ccncc2C)c1OC`, the growth inhibition was -14.6% in assay [1]; -4.45% in assay [2]; 9.95% in assay [3]; -7.95% in assay [4]; 28% in assay [5]; -8.1% in assay [6].
